# Data: ChEMBL document CHEMBL3988442, “University of Dundee, Small-Polar-MMV Screening Library” (2021)
# The campaign covered roughly 48,000 compounds. About 13,000 (27%) showed an effect of 50% or more. The list shows a part of the results.
# Tested on: Wolbachia pipientis
# Experiment: Anti-Wolbachia Cell-Based Screen
# Format: functional
# Parameters: scale not given: in the data most compounds retested in dose-response had high values
# Conditions: 5 µM
row,SMILES,Percent Effect [%]
1,CCc1c(O)nc(SC(C)CC)n(-c2ccccc2)c1=O (stereo not given),-9.121
2,N#CCCn1cnc2c(Br)cc(Br)cc2c1=O,26.83
3,Cc1ccc(N(C)CC(O)COCc2ccccc2F)c(C)c1 (stereo not given),0.5576
4,COc1ccc(Oc2nccnc2C2CCN(C(C)=O)CC2)cc1,88.85
5,NCc1cccc(-c2cccnc2C(=O)NCCN2CCOCC2)c1,178.8
6,Cc1cc(C)n(CC2CCCN2C(=O)c2ccc3c(c2)nnn3C)n1 (stereo not given),-2.526
7,Cl.c1ncc(-c2ccc(C3CNCCO3)nc2)cn1 (stereo not given),106.1
8,O=C(O)C(F)(F)F.O=C(c1ccoc1)N1CCOC2(COCCN(c3ncccn3)C2)C1 (stereo not given),21.15
9,CCOc1ccnc(NCc2nc(C)cc(=O)[nH]2)n1,1.629
10,COCc1ccc(CN[C@H]2C[C@@H](Cc3cc(CCO)on3)C2(C)C)o1,-18.1
11,COC(=O)CNC(=O)C(C)Oc1ccccc1C(F)(F)F (stereo not given),-20.43
12,N#CCCNC(=O)CSc1ccc(F)cc1F,-9.893
13,c1ccc(COCCN2CCc3[nH]cnc3C2c2ccco2)cc1 (stereo not given),-0.996
14,CCN1CCN(C2CCN(Cc3cc(C)on3)CC2)C1=O,-12.89
15,CCn1nc(CC(C)C)cc1C(=O)N1CCCOC(CN2CCCC2)C1 (stereo not given),12.35
16,COc1ccc(C[C@H]2CN(c3cc(OC)ncn3)CC[C@@H]2OC)cc1.O=C(O)C(F)(F)F,-9.694
17,Cn1nc(COCC2CC2)c2c1CCN(Cc1ccco1)C2.O=C(O)C(F)(F)F,-12.11
18,Cc1ccc([C@@H]2CN(C(=O)CCc3cc(Cl)no3)C[C@H]2N(C)C)cc1,-9.949
19,Cc1ccc(CC(=O)N2CCCCC2Cn2cccn2)cn1 (stereo not given),89.03
20,N#Cc1cccc(C(=O)N2CCn3c(Cn4cncn4)cnc3C2)c1,83.01
21,Cc1cncc(C2CCCN(C(=O)c3cccn3C)C2)n1 (stereo not given),5.721
22,COc1ccc(F)cc1C(C(=O)O)N1CCSCC1 (stereo not given),-3.942

row,SMILES,Percent Effect [%]
1,COCCCn1c(CN2CCCC(O)C2)cnc1S(=O)(=O)C1CCCC1 (stereo not given),-2.252
2,Cc1cc(CNCC2(O)CCCN(CCCc3ccccc3)C2=O)n[nH]1 (stereo not given),11
3,Cc1ccc(C(=O)N2CCN(C(=O)NC(C)Cn3ccnc3)CC2)o1 (stereo not given),0.8524
4,COC(=O)C(NC(=O)C1CC1)c1cc(F)ccc1F (stereo not given),87.91
5,CS(=O)(=O)CCC(=O)NC(Cc1ccccc1)C1CC1 (stereo not given),2.067
6,Cc1cc(NC(=O)[C@H]2CCCCN2C(=O)OC(C)(C)C)no1,12.93
7,O=C(NCCC1=CCCCC1)C1CCN(c2ccc3nncn3n2)CC1,0.9872
8,CCN(CC1CCCO1)C(=O)Nc1ccc(F)cc1OC (stereo not given),-0.9971
9,Cc1csc(C2CCCCN2C(=O)c2cn[nH]c2C)n1 (stereo not given),83.45
10,COc1ccc(OCc2cc(C(=O)N3CCC(O)CC3)n[nH]2)c(Cl)c1,8.523
11,CS(=O)(=O)N1CCO[C@@H]2CN(C(=O)c3cccnc3)C[C@@H]2C1,94.69
12,CCn1ncc2c1C(COC)CN(Cc1ccc(C)o1)C2 (stereo not given),99.39
13,CCCS(=O)(=O)N1CCc2nc(N3CCOCC3)nc(N(C)C)c2C1,5.75
14,CC(C)(C)c1ncc(CNCC2CCCn3ccnc32)s1 (stereo not given),-12.55
15,O=C1OCCN1CCc1nc(-c2cc3c4c(c2)CC(=O)N4CCC3)cs1,-4.599
16,CC(C)c1ncc2c(n1)CN(CC(=O)Nc1ccncc1)CC2,121.8
17,CN(C)c1cccc(C2CCCN2c2nc3c(cnn3C)c(=O)[nH]2)c1 (stereo not given),1.208
18,O=S1(=O)c2cccnc2OC(COc2ccccc2)CN1CC1CC1 (stereo not given),113.6
19,O=C(O)C(F)(F)F.O=C(O)C(F)(F)F.O=C(c1ccnnc1)N1CCN(Cc2ccncc2)c2ncccc2C1,96.92
20,Cc1nccc(-c2cccc(NCC(=O)N3CCc4sccc4C3)c2)n1,-3.121
21,CC(C)c1nnc2ccc(N3CCC(C(=O)Nc4nccs4)CC3)nn12,11.38
22,O=C1CO[C@H]2CN(Cc3ccc4c(c3)OCO4)C[C@H]2N1,-13.01

row,SMILES,Percent Effect [%]
1,CCOCCCC(=O)NC1CCN(C(C)c2ccccc2)CC1 (stereo not given),-0.8786
2,CS(=O)(=O)N1CCOC2(CCCC2)C1,-2.404
3,O=C(N[C@H]1CC[C@H](O)CC1)c1ccc2nc(-c3ccc(F)cc3)cn2c1,-4.798
4,O=C(NCc1cccs1)NCC(O)c1ccoc1 (stereo not given),136.2
5,Cc1ccc(CNCCS(=O)(=O)N2CCOCC2)cc1C,-37.41
6,O=c1ccc(-n2ccnc2)nn1CCNS(=O)(=O)c1ccc(Cl)s1,9.208
7,Cc1ccc(C(=O)N(Cc2ccccc2F)C2CC2)c(=O)[nH]1,-1.047
8,CC(C)N1CC(C(=O)N2CCN(CCn3cccc3)CC2)CC1=O (stereo not given),11.86
9,Cc1nc([C@H]2C[C@@H]3CCN(Cc4ccc5c(c4)OCO5)C[C@H]3O2)no1,-27.54
10,COc1ccc(C(O)CNC(=O)Nc2cc(C)nn2C)cc1 (stereo not given),-16.1
11,Cc1nc(N2CCOCC2)nc2c1CCN(Cc1ccsc1)CC2.O=C(O)C(F)(F)F,-7.325
12,CC(C)Nc1nc(O)cc(C(C)n2ncc3ccccc3c2=O)n1 (stereo not given),144.2
13,CCc1cc(N2CCC(F)(F)CC2)n2nc(C)c(C)c2n1,-3.857
14,CCCn1nc2c(cc1=O)CN(CC1CCCCO1)CC2 (stereo not given),-1.903
15,CCCN1CCN(C(=O)c2cccnc2)CC1,10.45
16,CS(=O)(=O)NC1CCN(Cc2coc(-c3ccccc3)n2)CC1,-0.3699
17,CS(=O)(=O)CCCC(=O)N1CCN(CC2CC2)c2ccccc21,-17.42
18,O=C(c1ccnn1-c1ccc2ccccn12)N1CCOCC1,95.26
19,CC(c1ccccn1)N(C)C(=O)CN1CCN(c2ccccn2)CC1 (stereo not given),-2.14
20,CCOCCNC(=O)CCC1CCCO1 (stereo not given),-23.31
21,CCCc1nnc(NC2CCN(CCO)CC2)o1,-14.34
22,Cn1ccc(C(=O)NC2CCC23CCN(C(=O)c2ccnnc2)CC3)c1 (stereo not given),9.055

row,SMILES,Percent Effect [%]
1,Cc1nc(CN2CCCC(NCC(=O)Nc3cccnc3)C2)no1 (stereo not given),-1.962
2,O=C(O)c1cn(CC2CCCN(c3nc4ccccc4s3)C2)nn1 (stereo not given),-26.21
3,O=C(O)C(F)(F)F.O=C(c1ccccc1F)N1CCC2(CC1)CC(Oc1ccccn1)CO2 (stereo not given),109.1
4,O=C(NCc1ccc(CN2CCCC2)cc1)NC1(CO)CCCC1,-3.44
5,COc1cccc(CN2C[C@H]3CC[C@H]2C3)c1OCCN1CCOCC1,3.067
6,CCOC(=O)c1sc2ccsc2c1CN.Cl,-6.159
7,COCCN1CCC(CN(CC2CCCO2)C(=O)C2CCOCC2)CC1 (stereo not given),95.06
8,CC(C)C1=NOC2(CCN(S(C)(=O)=O)CC2)C1,106.9
9,Cc1ccc(F)cc1S(=O)(=O)NCc1[nH]ncc1Br,-6.756
10,CC(C)c1cccc(NC(=O)N2CC(N(C)C)C2)c1,-4.396
11,COC(=O)CCC(=O)N1CCC2(CN(Cc3ccccc3)C2)C1,108.2
12,CN(Cc1ccno1)C(=O)c1cccc(CC2CCNCC2)c1,-13.23
13,Cc1noc(C)c1CN1CCC2(CC1)NC(=O)CC2c1cnn(C)c1 (stereo not given),100
14,N#Cc1nccnc1NCCC1CCN(CC(F)(F)F)CC1,-10.09
15,CCC(CNS(=O)(=O)c1c[nH]cn1)Oc1ccccc1F (stereo not given),-7.945
16,Cn1cc(C2CCCN2C(=O)Cn2ccc3ccc(Cl)cc32)cn1 (stereo not given),-41.07
17,COCC(=O)NC[C@]12COC[C@H]1CN(c1ncc(F)cn1)C2.O=C(O)C(F)(F)F,-9.196
18,COCCN1CCc2c(CNC(=O)c3nccn3C)cncc2C1.Cl.Cl.Cl,-25.03
19,CCN(C)CC1CCN(c2ncc(Br)cn2)C1 (stereo not given),-2.721
20,COCCCN(CCOC)C(=O)Nc1ccccc1-n1cccn1,144.2
21,CC(=O)N1CCC2(CCN(C(=O)c3ccc(C)c(C(F)(F)F)c3)CC2)C1,5.655
22,Cc1ccc2c(c1)CCC2NCc1c(C)nn(CCO)c1C.Cl (stereo not given),9.193

row,SMILES,Percent Effect [%]
1,CN1CCN(Cc2cnc3n2CCN(CCc2ccccc2)C3)CC1.O=C(O)C(F)(F)F.O=C(O)C(F)(F)F.O=C(O)C(F)(F)F,127
2,COCCC(=O)N1CCC2(CCN(Cc3cccc(F)c3)C2)C1 (stereo not given),0.08604
3,COC(=O)N1CCC(NC(=O)c2cc(S(N)(=O)=O)ccc2C)CC1,98.52
4,Cc1nc(CN2CCC3(CC2)C(=O)N(C)CCN3C)cs1.O=C(O)C(F)(F)F.O=C(O)C(F)(F)F.O=C(O)C(F)(F)F,99.41
5,CCOc1cc(C(=O)N2CCCC(c3noc(C(C)C)n3)C2)ccn1 (stereo not given),127.2
6,CCCN1CCc2nc(SCc3c(C)cc(C)cc3C)[nH]c(=O)c2C1,4.96
7,CCc1nc(-c2noc3ccc(C(=O)NCCN(C)C)cc23)co1,-6.651
8,c1ccc(CCCN2CCCC2Cn2cncn2)cc1 (stereo not given),145.7
9,O=C1N(CC2CCC2)CCCC12CCN(S(=O)(=O)c1cccnc1)C2 (stereo not given),16.59
10,CN1CCCN(c2nccc(-c3c[nH]nc3-c3ccncc3)n2)CC1,94.49
11,CNC(=O)C1CCCCN1C(=O)Cc1csc(-c2ccc(C)o2)n1 (stereo not given),7.331
12,Cc1ccc(CNc2ccn(CCC(N)=O)n2)c(Br)c1,-13.88
13,Cc1ccc(C)c(CS(=O)(=O)CC(=O)NCCCOC(C)C)c1,103.7
14,CC(C)N1CCC(O)(CNC(=O)CC2OCCc3ccccc32)CC1 (stereo not given),-11.76
15,FC(F)(F)c1n[nH]c2c1CN(Cc1cn3ccccc3n1)CC2,10.05
16,Cn1cc(C2CCCN2Cc2csc(C(C)(C)C)n2)cn1 (stereo not given),3.745
17,CN(C)C(=O)c1cccnc1SCc1ccccc1C#N,100.1
18,CC1CN(C(=O)c2sccc2Br)CCO1 (stereo not given),5.426
19,O=C(COc1cccc(Br)c1)N1CCN(c2nccs2)CC1,20.8
20,CC(C#N)CSc1ccccc1NCC(=O)NC1CCCCC1 (stereo not given),-11.09
21,CS(=O)(=O)NC1CCN(C(=O)c2[nH]c3ccc(Cl)cc3c2Cl)CC1,24.08
22,c1cncc(CNc2cccc(OCCN3CCCCC3)c2)c1,1.449
